# Measurements from PubChem BioAssay AID1508601 (ICCB-Longwood Screening Facility, Harvard Medical School, 2020).
# Values joined by “and” are separate entries in the source; they are usually repeats but may differ in a detail not shown here. Equal values may be shown once. Hit rate of the full screen: of about 5,700 compounds, about 85 (1%) were called active. The sample holds actives, similar compounds and a random draw of the others, so the mix is not that of the screen. Rule as the data show it: active = p53-positive nuclei above about 36% (passing the limit was not always enough); inactive = the rest.
# Tests used:
# [1] = nuclear p53 accumulation, HPV+ cells – imaging, p53-positive nuclei imaging, 24 h, 48 h (AID 1508601); conditions: 24/48 h
# [2] = target: Cellular tumor antigen p53 (Homo sapiens) (UniProt P04637); experiment: as above; conditions: 24/48 h, stronger effect = higher value
# Cellular tumor antigen p53 (Homo sapiens), sequence (P04637 whole entry, looked up): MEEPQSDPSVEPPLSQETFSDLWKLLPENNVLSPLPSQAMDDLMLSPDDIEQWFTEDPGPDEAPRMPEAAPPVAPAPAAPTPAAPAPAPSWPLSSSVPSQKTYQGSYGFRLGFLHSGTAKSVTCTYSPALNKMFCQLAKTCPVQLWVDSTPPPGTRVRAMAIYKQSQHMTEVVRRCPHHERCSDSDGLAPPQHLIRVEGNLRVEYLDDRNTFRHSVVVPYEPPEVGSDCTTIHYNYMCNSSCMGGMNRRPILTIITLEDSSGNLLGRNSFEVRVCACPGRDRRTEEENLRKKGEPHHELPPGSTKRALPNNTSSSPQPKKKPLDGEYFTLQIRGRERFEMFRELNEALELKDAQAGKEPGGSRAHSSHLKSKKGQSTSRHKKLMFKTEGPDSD
smiles,measurement,setting,value
CN(C)CCC(CSc1ccccc1)Nc1ccc(S(=O)(=O)NC(=O)c2ccc(N3CCN(Cc4ccccc4-c4ccc(Cl)cc4)CC3)cc2)cc1[N+](=O)[O-] (stereo not given),"nuclei count, normalised","[1]; measured here: cell number at 24 h, Library stock concentration: 500 nM",120%
same,"nuclei count, normalised","[1]; measured here: cell number at 24 h, Library stock concentration: 1.5 uM",122%
same,"nuclei count, normalised","[1]; measured here: cell number at 24 h, Library stock concentration: 4.6 uM",117%
same,"nuclei count, normalised","[1]; measured here: cell number at 24 h, Library stock concentration: 13.7 uM",121%
same,"nuclei count, normalised","[1]; measured here: cell number at 24 h, Library stock concentration: 41 uM",117%
same,"nuclei count, normalised","[1]; measured here: cell number at 24 h, Library stock concentration: 80 uM",111% and 86.3%
same,"nuclei count, normalised","[1]; measured here: cell number at 24 h, Library stock concentration: 123 uM",117%
same,"nuclei count, normalised","[1]; measured here: cell number at 24 h, Library stock concentration: 370 uM",117%
same,"nuclei count, normalised","[1]; measured here: cell number at 24 h, Library stock concentration: 400 uM",109% and 85.3%
same,"nuclei count, normalised","[1]; measured here: cell number at 24 h, Library stock concentration: 1.111 mM",113%
same,"nuclei count, normalised","[1]; measured here: cell number at 24 h, Library stock concentration: 2 mM",113% and 92.5%
same,"nuclei count, normalised","[1]; measured here: cell number at 24 h, Library stock concentration: 3.33 mM",105%
same,"nuclei count, normalised","[1]; measured here: cell number at 24 h, Library stock concentration: 3.333 mM",127%
same,"nuclei count, normalised","[1]; measured here: cell number at 24 h, Library stock concentration: 10 mM",111% and 80.6% and 116%
same,"nuclei count, normalised","[1]; measured here: cell number at 48 h, Library stock concentration: 500 nM",112%
same,"nuclei count, normalised","[1]; measured here: cell number at 48 h, Library stock concentration: 1.5 uM",111%
same,"nuclei count, normalised","[1]; measured here: cell number at 48 h, Library stock concentration: 4.6 uM",112%
same,"nuclei count, normalised","[1]; measured here: cell number at 48 h, Library stock concentration: 13.7 uM",117%
same,"nuclei count, normalised","[1]; measured here: cell number at 48 h, Library stock concentration: 41 uM",114%
same,"nuclei count, normalised","[1]; measured here: cell number at 48 h, Library stock concentration: 80 uM",99.7% and 87.7%
same,"nuclei count, normalised","[1]; measured here: cell number at 48 h, Library stock concentration: 123 uM",112%
same,"nuclei count, normalised","[1]; measured here: cell number at 48 h, Library stock concentration: 370 uM",113%
same,"nuclei count, normalised","[1]; measured here: cell number at 48 h, Library stock concentration: 400 uM",97.6% and 86%
same,"nuclei count, normalised","[1]; measured here: cell number at 48 h, Library stock concentration: 1.111 mM",112%
same,"nuclei count, normalised","[1]; measured here: cell number at 48 h, Library stock concentration: 2 mM",98% and 96.4%
same,"nuclei count, normalised","[1]; measured here: cell number at 48 h, Library stock concentration: 3.33 mM",102%
same,"nuclei count, normalised","[1]; measured here: cell number at 48 h, Library stock concentration: 3.333 mM",126%
same,"nuclei count, normalised","[1]; measured here: cell number at 48 h, Library stock concentration: 10 mM",106% and 92.8% and 127%
same,"p53-positive nuclei, normalised",[2]; Library stock concentration: 500 nM,-0.0213% (inactive)
same,"p53-positive nuclei, normalised",[2]; Library stock concentration: 1.5 uM,0.0237% (inactive)
same,"p53-positive nuclei, normalised",[2]; Library stock concentration: 4.6 uM,0.0183% (inactive)
same,"p53-positive nuclei, normalised",[2]; Library stock concentration: 13.7 uM,-0.104% (inactive)
same,"p53-positive nuclei, normalised",[2]; Library stock concentration: 41 uM,-0.0533% (inactive)
same,"p53-positive nuclei, normalised",[2]; Library stock concentration: 80 uM,0.0591% (inactive) and -0.273% (inactive)
same,"p53-positive nuclei, normalised",[2]; Library stock concentration: 123 uM,-0.176% (inactive)
same,"p53-positive nuclei, normalised",[2]; Library stock concentration: 370 uM,-0.136% (inactive)
same,"p53-positive nuclei, normalised",[2]; Library stock concentration: 400 uM,0.0679% (inactive) and 0.126% (inactive)
same,"p53-positive nuclei, normalised",[2]; Library stock concentration: 1.111 mM,-0.092% (inactive)
same,"p53-positive nuclei, normalised",[2]; Library stock concentration: 2 mM,-0.0104% (inactive) and 0.232% (inactive)
same,"p53-positive nuclei, normalised",[2]; Library stock concentration: 3.33 mM,-0.445% (inactive)
same,"p53-positive nuclei, normalised",[2]; Library stock concentration: 3.333 mM,-0.149% (inactive)
same,"p53-positive nuclei, normalised",[2]; Library stock concentration: 10 mM,-0.104% (inactive) and 0.208% (inactive) and -0.0111% (inactive)
same,"p53-positive nuclei, normalised","[2]; measured here: p53 positive nuclei at 24 h, Library stock concentration: 500 nM",0.154%
same,"p53-positive nuclei, normalised","[2]; measured here: p53 positive nuclei at 24 h, Library stock concentration: 1.5 uM",-0.0609%
same,"p53-positive nuclei, normalised","[2]; measured here: p53 positive nuclei at 24 h, Library stock concentration: 4.6 uM",-0.00335%
same,"p53-positive nuclei, normalised","[2]; measured here: p53 positive nuclei at 24 h, Library stock concentration: 13.7 uM",-0.0575%
same,"p53-positive nuclei, normalised","[2]; measured here: p53 positive nuclei at 24 h, Library stock concentration: 41 uM",0.00542%
same,"p53-positive nuclei, normalised","[2]; measured here: p53 positive nuclei at 24 h, Library stock concentration: 80 uM",-0.0528% and -0.0593%
same,"p53-positive nuclei, normalised","[2]; measured here: p53 positive nuclei at 24 h, Library stock concentration: 123 uM",-0.105%
same,"p53-positive nuclei, normalised","[2]; measured here: p53 positive nuclei at 24 h, Library stock concentration: 370 uM",-0.113%
same,"p53-positive nuclei, normalised","[2]; measured here: p53 positive nuclei at 24 h, Library stock concentration: 400 uM",-0.0967% and 0.0394%
same,"p53-positive nuclei, normalised","[2]; measured here: p53 positive nuclei at 24 h, Library stock concentration: 1.111 mM",-0.104%
same,"p53-positive nuclei, normalised","[2]; measured here: p53 positive nuclei at 24 h, Library stock concentration: 2 mM",-0.0967% and 0.437%
same,"p53-positive nuclei, normalised","[2]; measured here: p53 positive nuclei at 24 h, Library stock concentration: 3.33 mM",0.0238%
same,"p53-positive nuclei, normalised","[2]; measured here: p53 positive nuclei at 24 h, Library stock concentration: 3.333 mM",-0.165%
same,"p53-positive nuclei, normalised","[2]; measured here: p53 positive nuclei at 24 h, Library stock concentration: 10 mM",-0.00444% and -0.0479% and 0.0019%
CCCCC[C@@](C)(O)/C=C/[C@H]1[C@H](O)CC(=O)[C@@H]1C/C=C\CCCC(=O)O,"nuclei count, normalised","[1]; measured here: cell number at 24 h, concentration not given here",101%
same,"nuclei count, normalised","[1]; measured here: cell number at 48 h, concentration not given here",105%
same,"p53-positive nuclei, normalised",[2]; concentration not given here,-0.0639% (inactive)
same,"p53-positive nuclei, normalised","[2]; measured here: p53 positive nuclei at 24 h, concentration not given here",0.0947%
